Sampled rows, rich in hits. Any-hit rate of the full collection: about 1.6%.
KCNQ2 block = rat KCNQ2 potassium channel inhibitors, primary screen, cell-based, CHO-K1, FluxOR thallium flux, B-score | B-score at 10 µM | Potassium voltage-gated channel subfamily KQT member 2 (Rattus norvegicus), O88943 | 310,000 tested, 1.1% active | 20 min; stronger effect = lower value;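 active = fluorescence ratio B-score at most minus 3 library SDs, with starting brightness B-score within 2 library SDs, cut at about -5.5 in these data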
Target sequence (O88943 whole entry, looked up): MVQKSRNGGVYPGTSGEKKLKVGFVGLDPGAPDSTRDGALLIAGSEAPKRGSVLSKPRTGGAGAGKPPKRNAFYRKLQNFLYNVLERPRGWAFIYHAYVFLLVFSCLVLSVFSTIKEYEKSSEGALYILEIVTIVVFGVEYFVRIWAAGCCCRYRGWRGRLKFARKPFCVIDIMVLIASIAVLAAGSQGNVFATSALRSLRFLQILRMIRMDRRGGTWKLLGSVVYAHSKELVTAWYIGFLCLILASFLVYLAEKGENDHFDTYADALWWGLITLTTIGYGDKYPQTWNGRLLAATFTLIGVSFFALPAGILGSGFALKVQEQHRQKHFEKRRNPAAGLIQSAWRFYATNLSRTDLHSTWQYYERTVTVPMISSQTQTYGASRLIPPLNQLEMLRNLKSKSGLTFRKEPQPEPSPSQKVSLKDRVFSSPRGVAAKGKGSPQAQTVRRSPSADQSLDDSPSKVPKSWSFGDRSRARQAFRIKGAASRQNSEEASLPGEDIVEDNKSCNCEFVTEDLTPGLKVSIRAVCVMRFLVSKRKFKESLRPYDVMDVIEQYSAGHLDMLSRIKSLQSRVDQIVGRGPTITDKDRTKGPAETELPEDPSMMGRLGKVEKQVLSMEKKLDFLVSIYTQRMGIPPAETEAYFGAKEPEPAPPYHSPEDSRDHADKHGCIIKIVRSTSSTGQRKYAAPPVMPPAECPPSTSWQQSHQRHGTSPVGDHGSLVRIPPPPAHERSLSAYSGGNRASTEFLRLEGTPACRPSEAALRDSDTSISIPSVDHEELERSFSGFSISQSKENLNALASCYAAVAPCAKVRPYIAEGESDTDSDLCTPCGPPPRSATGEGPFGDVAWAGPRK
KCNQ2 pot = potentiators of rat KCNQ2 potassium channel; B-score at 10 µM; CHO-K1 KCNQ2, FluxOR thallium flux fluorescence; stronger effect = higher value; Potassium voltage-gated channel subfamily KQT member 2 (Rattus norvegicus), O88943; AID 2239, 2010; 310,000 tested, 0.54% active;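 active = fluorescence ratio B-score at least 3 SD of library B-scores, with initial fluorescence B-score within 3 of them, cut at about 5.3 in these data; same plate scores as AID 2156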;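 note: B-score of peak minus minimum over baseline fluorescence ratio after K+ and Tl+ stimulus; positive B-score means potentiation of KCNQ2 with more thallium influx and brighter signal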
Numbers without * were called inactive; i = inactive; . = no result given.

SMILES	KCNQ2 block	KCNQ2 pot
COCCCN1C(=O)C(=O)/C(=C(/O)c2ccc(C)cc2)C1/C=C/c1ccccc1 (centres undefined)	i	0.03
Cc1cccc(NC(=O)c2cccc(S(=O)(=O)NCc3ccccc3)c2)n1	i	.
COC(=O)C1=C(N)Oc2cc(C)[nH]c(=O)c2C1c1ccccc1OC (centres undefined)	i	.
CN(CC(=O)Nc1ccc(F)c(Cl)c1)S(=O)(=O)c1ccc2c(c1)n(C)c(=O)c(=O)n2C	i	.
CC1CCN(C(=S)NC(=O)c2ccccc2)CC1	i	0.9
CCOc1ccccc1NC(=O)CCCc1ccc(OC)c(C)c1	i	.
COCCn1c(SCC(=O)Nc2ncc(C)s2)nc2sc3c(c2c1=O)CCC3	i	0.28
Cc1ccc(C(=O)Nc2ccnc(-c3cccnc3)n2)cc1	i	0.05
CCOc1ccc(C(C(=O)NC2CCCC2)N(C(=O)CNC(=O)c2ccco2)c2cccnc2)cc1 (centres undefined)	i	1.4
O=S(=O)(c1ccc(Cl)cc1)N1CCCC1c1nc2ccccc2s1 (centres undefined)	i	.
CC(C)(C)C(=O)[C@H]1[C@H](c2ccccc2)[C@@]2(N=C(c3ccccc3)OC2=O)C2c3ccccc3C=NN21 (some centres undefined)	-6.2*	-6.2
O=C(NC1CCCC1)c1ccc2c(c1)N(Cc1ccc(F)cc1)CCS2	-6.4*	-6.4
CCc1cccc(NS(=O)(=O)c2c(C)[nH]c(=O)[nH]c2=O)c1	i	.
Cc1ccc(-c2nc(NC(=O)CSc3cc(C)c4ccccc4n3)ns2)cc1	i	.
COc1ccc(CCNC(=O)C2CCN(C(=O)c3ccc(Cl)cc3)CC2)cc1OC	i	0.01
O=C(Nc1ccccc1)O/N=C/c1ccc(F)cc1	i	.
CC1(C)CC(c2nc(-c3ccc(Cl)cc3)cs2)CCS1 (centres undefined)	-6.4*	-6.4
CCCCC(=O)Nc1nnc(CCOC)s1	i	1.6
COc1cc(/C=C/c2cccc[n+]2C)ccc1OCC(=O)Nc1cccc(Cl)c1	i	.
CCCC(=O)OC(C(=O)Nc1cc(C(F)(F)F)ccc1Cl)c1ccccc1 (centres undefined)	-5.6*	-5.6
Cc1cccc(C(=O)N(c2ccccn2)C(C)c2ccco2)c1 (centres undefined)	i	.
COc1ccccc1-c1nc(=S)c(C(C)=O)c(C)[nH]1	i	0.12
Cc1ncc(CN2CCCC(C(=O)Nc3ccc(-c4cccc(F)c4)cc3)C2)n1C (centres undefined)	-5.7*	-5.7
Cc1ccc(N(C)S(=O)(=O)c2ccc(-c3cnc(C4CC4)o3)cc2)cc1	-9.5*	-9.5
N#CC1=C(SCC(=O)NCc2ccccc2)NC(=O)CC1c1ccco1 (centres undefined)	i	0.02
SMILES	KCNQ2 block	KCNQ2 pot
CC(C)OCCCn1c(=O)c2ccccc2n2c(CCC(=O)NC3CCN(Cc4ccccc4)CC3)nnc12	-6*	-6
O=c1c(-c2cccc([N+](=O)[O-])c2)[n+]([O-])c2ccccc2n1O	i	1.2
CSc1ccccc1C(=O)N(C)C(c1ccccc1)c1ccccc1	-5.7*	-5.7
COc1ccc2c(c1)C(C)CC(C)(C)N2C(=O)CSc1nc2ccccc2s1 (centres undefined)	-7.5*	-7.5
Cc1cc(OCC(=O)N2CCc3ccccc3C2)c(C)cc1Br	-6.1*	-6.1
Cc1ccc2c(c1)N(CC(=O)Nc1ccccc1F)C(=O)CO2	i	.
Cc1c(C=N)c(O)n(C)c(=O)c1C#N	i	.
O=C1CN(S(=O)(=O)c2ccc(Br)cc2)c2ccccc2N1	i	.
O=C(NCCCO)/C(=C\c1ccco1)NC(=O)c1ccco1	i	.
Cc1cc(=O)nc2c3ccccc3n(CC(=O)NCCCN3CCCCC3C)n12 (centres undefined)	i	1.1
CCN(CCNC(=O)C1CCN(S(=O)(=O)c2cccc3cccnc23)CC1)c1ccccc1	i	1.2
COc1ccc(Cl)cc1N1C(=O)CN(Cc2cc(OC)c(OC)c(OC)c2)C1=S	i	2.4
CCN(CC)S(=O)(=O)c1cc(C(=O)OCC(=O)NC2CCCc3ccccc32)ccc1C (centres undefined)	-7.7*	-7.7
CCN(CC)c1ccc(S(=O)(=O)Nc2cc(Cl)ccc2Cl)cc1NC(=S)NC(=O)C1CCCC1	-7.1*	-7.1
CCCCN=C(Nc1ccc(Cl)cc1)c1cccnc1	i	1.5
CN(C)CCC[C@@]1(c2ccc(F)cc2)OCc2cc(C#N)ccc21	i	.
COc1ccc(N2CCN(C(=O)CSc3ncnc4scc(-c5ccc(C)cc5)c34)CC2)cc1	-5.6*	-5.6
COc1cc(/C=C/C(=O)Oc2coc(CSc3ncccn3)cc2=O)cc(OC)c1OC	i	.
O=C(CSc1nc2cc(Cl)ccc2s1)N1CCCc2ccccc21	-5.9*	-5.9
CCCCS(=O)(=O)/C=C\C1C2C=CC(C2)C1S(=O)(=O)CCCC (centres undefined)	i	.
CCOC(=O)C1=NN(C(=O)c2ccccc2)C(O)(c2ccc(C)cc2)C1 (centres undefined)	i	3.8
Cc1ccc(O)c(C(CC(=O)NCc2ccco2)c2ccccc2)c1 (centres undefined)	i	16*
O=S(=O)(NCCSCc1c(Cl)cccc1Cl)c1ccc2c(c1)OCCO2	-6.8*	-6.8

Source: PubChem (Johns Hopkins Ion Channel Center)
